Hit rate of the full screen: of about 360,000 compounds, about 11,000 (3.1%) were called active. Roughly 2% stayed inconclusive and do not appear here. For the sample, actives were picked, then their nearest neighbours and some compounds at random. Unmarked numbers belong to inactive results. Rule as the data show it: active = fluorescence intensity above about 16000; inconclusive = no clear call, values can overlap the other calls; inactive = below that.

Consider 61 compounds from PubChem BioAssay AID624483 (NMMLSC, 2012).

This experiment is described as follows: counter-screen for toxin protease inhibitors: compound fluorescence, primary screen, artefact control for toxin protease inhibitor project, biochemical, multiplex microsphere, HTS (AID 624483). The following applies: compound autofluorescence counterscreen, microsphere flow cytometry; stronger effect = higher value.
`CC(C)CC(NC(=O)C1CCCN1C(=O)[C@@H](C)NC(=O)OCc1ccccc1)C(=O)NCC(N)=O` (stereo partly specified): the fluorescence intensity was 3990.

With `CCCNC(=O)C1(C)CCCN(C(=O)c2cccc(OC(C)=O)c2C)C1` (stereo unspecified), the fluorescence intensity is 2790.

Consider `O=C(CSc1nnc(-c2ccccn2)n1-c1ccccc1)Nc1ccc2c(c1)OCO2`, for which the fluorescence intensity is 2680.

As to `C[C@@H]1NC(=O)[C@@]2(C)[C@@H](c3ccccc3)[C@H]3COc4ccccc4[C@@H]3N2C1=O`, the fluorescence intensity was 3420.

As for `NCCCCC(C(=O)O)N(C(=O)OCc1ccccc1)C(=O)OCc1ccccc1` (stereo unspecified), the fluorescence intensity was 4320.

In the case of `CCCNC(=O)COc1coc(CN2CCN(Cc3ccccc3)CC2)cc1=O`, the fluorescence intensity is 5680.

For `Cc1ccc(-n2c(SCC(=O)Nc3ccc4c(c3)OCO4)nnc2-c2ccccn2)cc1`, the fluorescence intensity was 9860.

Take `N#Cc1c(NCCO)ccc([N+](=O)[O-])c1NCCO`: the fluorescence intensity is 3950.

As to `CCOc1nnc(C)c2c(C)n(-c3cccc(Cl)c3)nc12`, the fluorescence intensity is 23500 (active).

Consider `CO/N=C/c1ccc(N2CCN(C(=O)c3cccc(Cl)c3)CC2)c([N+](=O)[O-])c1`, for which the fluorescence intensity was 22700 (active).

As for `CCCCOc1ccc(-c2nnc(-c3ccco3)o2)cc1`, the fluorescence intensity was 21200 (active).

Turning to `CCC(C)(C)NC(=O)CN(Cc1cccs1)C(=O)CNS(=O)(=O)c1ccc(F)cc1`, the fluorescence intensity was 4360.

With `CCc1nc2c(OCc3ccccc3)cccn2c1N(C)C(=O)c1ccco1`, the fluorescence intensity was 2960.

Take `O=C(CNC(=O)c1ccccc1)NCC(=O)OCc1ccc(Cl)cc1`: the fluorescence intensity is 22400 (active).

Take `COc1ccc(-c2cc3ccc(OCc4nn[nH]n4)cc3oc2=O)cc1`: the fluorescence intensity is 24000 (active).

Turning to `CCOc1ccc(CN(Cc2ccco2)S(=O)(=O)c2ccc(-n3cnnn3)c(OC)c2)cc1`, the fluorescence intensity was 11600.

As to `Cc1ccccc1C1CC(c2cccs2)=NN1S(C)(=O)=O` (stereo unspecified), the fluorescence intensity is 6430.

As to `C#CC(C)(C)NC(=O)CSc1nc2c(c(=O)n(C)c(=O)n2C)n1CCCC`, the fluorescence intensity is 5580.

For `CC1(C)CC(O)C(CCC(O)c2ccccc2)C(C)(C)N1` (stereo unspecified), the fluorescence intensity is 2520.

As for `CCc1ccc(-c2nnn(Cc3nc4ccccc4s3)n2)cc1`, the fluorescence intensity was 22800 (active).

Consider `COc1ccc(OC)c(CN2C(=O)CCC2(C)C(=O)NC2CCCCCC2)c1` (stereo unspecified), for which the fluorescence intensity is 23000 (active).

Regarding `Cc1ccc(S(=O)(=O)N2CCN(C(=O)Cn3c(=O)cnc4ccccc43)CC2)c(C)c1`, the fluorescence intensity is 5660.

On to `Cc1ccccc1CN1C(=O)c2ccccc2Sc2ccc(C(=O)NCCCN3CCOCC3)cc21`, for which the fluorescence intensity is 4180.

As for `C#Cc1ccc(NC(=O)C2(C)CCN2C(=O)Cc2ccc(-c3ccccc3)cc2)cc1` (stereo unspecified), the fluorescence intensity was 3720.

Take `CCC(Oc1ccccc1)C(=O)OCC(=O)Nc1c(C)nn(-c2ccccc2)c1C` (stereo unspecified): the fluorescence intensity was 3640.

Consider `Cc1ccccc1NC(=O)CSc1ccc2nnc(-c3ccccn3)n2n1`, for which the fluorescence intensity was 6840.

With `O=C(NCC(=O)N1CCC2(CC1)NCCc1[nH]cnc12)c1ccc(Br)cc1`, the fluorescence intensity is 4440.

Regarding `CCOc1ccc(-c2nnn(CC(=O)N3CCN(c4ccc(OC)cc4)CC3)n2)cc1OCC`, the fluorescence intensity was 4250.

`Cc1cccc(C)c1NC(=O)CN1C(=O)C(C)Oc2ccccc21` (stereo unspecified): the fluorescence intensity is 4620.

For the compound `Cc1ccc(NC(=O)[C@H](Cc2ccccc2)NC(=O)CC[C@H]2O[C@@H](n3ccc(=O)[nH]c3=O)[C@H](O)[C@@H]2O)cc1C`, the fluorescence intensity was 5530.

Turning to `O=C(NCCCN1CCOCC1)c1cc(-c2cccc(O)c2)on1`, the fluorescence intensity is 2910.

Regarding `Cc1ccc(S(=O)(=O)N2CCN(C)CC2)cc1`, the fluorescence intensity was 4010.

`CCOC(=O)CSc1nnc(-c2ccco2)n1C`: the fluorescence intensity is 19700 (active).

For the compound `CCn1c2ccccc2c2cc(NC(=S)N3CCOCC3)ccc21`, the fluorescence intensity is 2580.

As to `COc1ccc(-c2cc(NC=O)c3ncc(-c4cccc(C(=O)N(C)C)c4)n3c2)c(OC)c1`, the fluorescence intensity was 3580.

As to `CC(C)(C(=O)N1CCC1(C)C(=O)NS(=O)(=O)c1ccc(Br)cc1)c1ccccc1` (stereo unspecified), the fluorescence intensity was 3370.

`Cc1cccc(C)c1-n1nnnc1C1(C)CCC(=O)N1CCOc1ccccc1` (stereo unspecified): the fluorescence intensity is 6150.

For `O=C(C=CC(=O)Nc1ccc(F)cc1F)Nc1ccc(F)cc1F`, the fluorescence intensity is 6040.

With `COc1ccc(-c2cc3nc(NCCOc4ccccc4)ccn3n2)cc1`, the fluorescence intensity is 4480.

Regarding `CC1CN(C(=O)c2ccc([N+](=O)[O-])s2)CC(C)O1` (stereo unspecified), the fluorescence intensity is 6540.

For `CC1C(=O)N(Cc2cn(Cc3ccco3)nn2)CCS(=O)(=O)N1Cc1ccc(-c2cccc(CO)c2)cc1` (stereo unspecified), the fluorescence intensity was 3680.

For the compound `COc1cccc(-c2cc3nc(NCc4ccccc4OC)n(C)c(=O)c3s2)c1`, the fluorescence intensity is 2860.

As to `CCc1nc2c(OCCOc3ccccc3)cccn2c1N(C)C(=O)c1ccccc1F`, the fluorescence intensity is 3430.

For `C=C(C)Cn1c(N2CCCC2)nc2c1c(=O)[nH]c(=O)n2C`, the fluorescence intensity was 5030.

Consider `CC(NC(=O)CN(C)S(=O)(=O)c1ccc(F)cc1)C1CC2CCC1C2` (stereo unspecified), for which the fluorescence intensity was 3360.

For the compound `CCCc1cc(=S)n2c([nH]c3ccccc32)c1C#N`, the fluorescence intensity was 3240.

As to `Fc1ccc2nc(-c3ccccc3)nc(SCc3nnc(-c4ccccc4)o3)c2c1`, the fluorescence intensity is 4280.

Turning to `COc1ccc(NC(=O)C2CCN(S(=O)(=O)c3ccc4[nH]c(=O)oc4c3)CC2)c(OC)c1`, the fluorescence intensity was 4520.

With `CCn1c(CNc2ccc(OC)cc2)nnc1SCC(=O)c1ccc(OC)cc1`, the fluorescence intensity was 3090.

`COCc1cccc(-c2csc(C(O)c3ccc(F)cc3)n2)c1` (stereo unspecified): the fluorescence intensity is 3440.

Take `O=C(Cn1cc(/C=N/NC(=O)c2cccc(C(F)(F)F)c2)c2ccccc21)Nc1ccc(F)cc1`: the fluorescence intensity was 23300 (active).

`c1ccc(-c2nnc(SCc3nc4ccccc4[nH]3)o2)cc1`: the fluorescence intensity was 18800 (active).

`CCC(=O)N1Cc2cc(C(=O)NCc3cccc(F)c3)nc(-c3cccc(C4=CCCC4)c3)c2[C@H]1CCO`: the fluorescence intensity was 5960.

For `CC(=O)c1ccc(S(=O)(=O)N2CCN(c3nc4c(C)c(C)ccc4cc3C#N)CC2)cc1`, the fluorescence intensity was 13000.

As for `O=C(C1CC(=O)N(C2CCCC2)C1)N1CCC2(CC1)OCCO2` (stereo unspecified), the fluorescence intensity is 21300 (active).

Turning to `CC(C)CNS(=O)(=O)c1ccc(OCC(=O)Nc2ccc3c(c2)OCO3)c(Cl)c1`, the fluorescence intensity was 16300 (active).

As to `O=C(NCCO)c1cccc(-c2cccc3nccn23)c1`, the fluorescence intensity was 3960.

Take `COc1ccc(C(=O)NCC[N+](C)(C)C)cc1`: the fluorescence intensity is 5780.

Regarding `CCC(=O)N1CCC(C)(C(=O)Nc2cc(OC)c(OC)c(OC)c2)C1` (stereo unspecified), the fluorescence intensity is 3060.

As to `Cn1cnnc1Sc1ccc(S(C)(=O)=O)cc1[N+](=O)[O-]`, the fluorescence intensity was 3290.

Consider `Oc1cccc2cc(-c3ccncc3)cnc12`, for which the fluorescence intensity was 2990.
